Rows were chosen to be rich in hits. Some 19% of all compounds tested hit in one or more screens of this group.
TDP1 cell noCPT: qHTS for Inhibitors of human tyrosyl-DNA phosphodiesterase 1 (TDP1): qHTS in cells in absence of CPT. DT40 Tdp1-/- hTDP1 cells, no CPT, ATP luminescence, 48 h. Potency, µM (titrated, usually from 46.2 µM), for the others: top-dose activity change, negative = growth inhibition, usual class: inhibitors. 420,000 compounds, 15% hits; further: potency means the concentration at half of the fitted maximal effect; nearly all actives have a fitted effect of over 55% in size
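Stably hTDP1-transfected Tdp1-null chicken DT40 cells were treated with library compounds minus camptothecin and grown for at least 48 hr at 37 °C, after which cellular ATP was quantified by luminescence.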
HT1080 IDH1KD tx: qHTS for induction of synthetic lethality in tumor cells producing 2HG: qHTS for the HT-1080-IDH1KD cell line | AID 686971, 2013 | 360,000 compounds, 2% hits | Potency, µM (highest dose often 46.1 µM), without a hit: top-dose activity, negative = toxicity, hits mostly cytotoxic | HT-1080 IDH1 knockdown viability, ATP luminescence, 48 h;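 further: potency means the concentration at half of the fitted maximal effect; 0% = DMSO wells and -100% = cell-free medium wells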
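Luminescent ATP read-out (CellTiter-Glo, 10 min at room temperature) after 48 h compound exposure at 37 °C gave viability of IDH1-knockdown HT-1080 cells. Activity was normalised to DMSO and cell-free wells, then fitted as concentration-response curves.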
DT40 TDP1 CPT: qHTS for Inhibitors of human tyrosyl-DNA phosphodiesterase 1 (TDP1): qHTS in cells in presence of CPT; chicken DT40 Tdp1-/-;hTDP1 cells + 20 nM CPT, ATP luminescence, 48 h; AID 686979, 2013; Potency, µM (titrated, usually from 46.2 µM), for the others: at the highest dose activity change, negative = growth inhibition, actives largely listed as inhibitors; 420,000 compounds, 12% hits; further: potency means the concentration at half of the fitted maximal effect; nearly all actives have a fitted effect of over 55% in size
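Cell growth measured by CellTiter-Glo luminescence after a minimum 48 h, 37 C compound exposure with 20 nM CPT in Tdp1-knockout DT40 cells stably expressing hTDP1, seeded 400/well; qHTS titration format.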
HT1080-NT tox: qHTS for induction of synthetic lethality in tumor cells producing 2HG: qHTS for the HT-1080-NT fibrosarcoma cell line; 360,000 compounds, 1.6% hits; Potency, µM (titrated, usually from 46.1 µM), inactives show at the highest dose activity, negative = less viability, actives largely listed as cytotoxic; HT-1080-NT fibrosarcoma viability, CellTiter-Glo ATP luminescence, 48 h; AID 686970, 2013;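 further: NT is the 2HG producing partner of a matched IDH1 knockdown line; potency means the concentration at half of the fitted maximal effect; 0% = DMSO-treated cells and -100% = media-only wells without cells; nearly all actives have a fitted effect of over 55% in size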
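HT-1080-NT; 750 cells/well; 5% FBS RPMI; 48 h compound, 37 degrees C; CellTiter-Glo luminescence; curve fitting and curve-class assignment.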
IL-1B inflam inh: qHTS for Inhibitors of Inflammasome Signaling: IL-1-beta AlphaLISA Primary Screen | THP-1 LPS/ATP IL-1B secretion, AlphaLISA, 16 h; hits give low values | 360,000 compounds, 4.7% hits | activity change, % at 57.5 µM; in the data active means activity change below about -50%; inconclusive means mostly about -30% to -49%
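Secreted IL-1B measured by AlphaLISA bead assay after 16 h compound exposure of THP-1 cells; compounds (final up to 57.5 uM) added 1 h before LPS (250 ng/mL) and ATP (1.25 mM) stimulation; lower signal means less secretion.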
ELG1 DNA repair: qHTS screen for small molecules that inhibit ELG1-dependent DNA repair in human embryonic kidney (HEK293T) cells expressing luciferase-tagged ELG1. HEK293T ELG1-luciferase reporter, luminescence, 16 h; DNA damage induced by 5-fluorouridine. Potency, µM (top dose mostly 46.1 µM), inactives show at the top dose activity change, negative = inhibition, hits mostly inhibitors. 330,000 compounds, 2.3% hits. AID 504467, 2011; further: potency means the concentration at half of the fitted maximal effect; nearly all actives have a fitted effect of over 55% in size
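Cells (2,000 per well) received 5-fluorouridine plus test compound or DMSO and were incubated 16 hr at 37 °C, 5% CO2. Luciferase activity was read by luminescence 30 min after ONE-Glo addition; signal suppression marked inhibition of damage-induced ELG1 function.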
An asterisk follows results filed as active; ? = inconclusive; nt = not tested or not shown. Unless noted, the call rests on the fitted dose curve; in most records, active means well fitted curve in the direction sought with a large enough effect; inconclusive means small, poorly fitted or top-dose-only effect, or another doubt; inactive means no such curve, though single readings can be large; an effect the other way counts as inactive or inconclusive. Unless noted, on the % scale 0 is the no-effect control and ±100 the full control effect.

SMILES | TDP1 cell noCPT | HT1080 IDH1KD tx | DT40 TDP1 CPT | HT1080-NT tox | IL-1B inflam inh | ELG1 DNA repair
Cc1ccc(C)c(N(CC(=O)NCc2ccco2)C(=O)CCC(=O)Nc2nccs2)c1 | -29% | 13% | 1% | -2% | nt | 4%
CCCCn1c(N)c(N(CCOC)C(=O)c2c(CC)noc2C)c(=O)[nH]c1=O | -17% | 0% | 4% | 1% | -1 | 7%
Nc1nc2c(nc(Br)n2C2CC(O)C(CO)O2)c(=O)[nH]1 (configuration not stated) | 5% | nt | -1% | nt | nt | nt
CN(C)CCN(C(=O)/C=C/c1cccs1)c1nc2ccc(F)cc2s1 | 18µM* | ? | 21µM* | ? | -66* | 12%
COc1ccccc1C(=O)Nc1cccc(C(=O)c2ccccc2)c1 | ? | 15% | ? | 12% | -17 | -13%
COc1ccc(Cl)cc1NC(=O)CCS(=O)(=O)c1nc(-c2cccs2)cc(C(F)(F)F)n1 | 3.3µM* | nt | 4.6µM* | nt | nt | nt
Cc1cccc(C)c1NC(=O)C1CCCN1C(=O)NCc1ccccc1 (configuration not stated) | 0% | 7% | 7% | 12% | 15 | 0%
CN1CCN(C2CN(Cc3cn(Cc4ccc(F)cc4)nn3)S(=O)(=O)C2)CC1 (configuration not stated) | -17% | 10% | 2% | 20% | -65* | nt
Cc1nn(-c2ccccc2)c2c1cc1c(=O)n(C)c(=O)nc-1n2-c1cccc(Cl)c1 | -23% | nt | 0% | nt | nt | nt
COc1ccc(-c2csc(NC(=O)CS(=O)(=O)c3ccc(F)cc3)n2)cc1OC | ? | 0% | ? | 0% | ? | ?
CCN1C(=S)N[C@@H](c2cccc(F)c2)C(C(=O)OC)=C1C | -24% | 12% | 2% | 9% | 2 | 9%
CCOC(=O)c1cc(-c2ccccc2)n(-c2cccc(C(=O)N(CC)c3ccccc3)c2)c1C | 18µM* | nt | 15µM* | nt | nt | nt
CC(C)CCNC(=O)C(c1ccncc1)N(Cc1cccs1)C(=O)Cn1nnc(-c2ccc(F)cc2)n1 (configuration not stated) | ? | -26% | 9.2µM* | -28% | -15 | ?
CCOC(=O)C1(CCCc2ccccc2)CCN(C(=O)Cn2nc(C)nc2C)CC1 | ? | -6% | 23µM* | 0% | 22 | -10%
CC1CCCCN1CCNC(=O)c1cc2c(=O)n(C)c3ccccc3c2n1C (configuration not stated) | ? | -12% | ? | -11% | -55* | 27%
O=C(O)c1ncc(Cl)c(Cl)c1Cl | 0% | 7% | 2% | 7% | 0 | 3%
CCCCN(C)S(=O)(=O)c1cc(Br)cc2c1N(C(=O)C1CC1)CC2 | 3.7µM* | -11% | 8.2µM* | -16% | -21 | ?
COC(=O)c1c(C)oc2c1cc(NS(=O)(=O)c1cccs1)c1ccccc12 | -22% | ? | -23% | ? | -3 | -2%
O=C(NCC1CCCN(C(=O)c2cscn2)C1)c1ccc(-c2ccccc2)cc1 (configuration not stated) | 21µM* | -21% | -29% | -21% | ? | ?
